Measurements published in paper PMC9911399, “Two distinct binding modes provide the RNA-binding protein RbFox with extraordinary sequence specificity”.
Positions count from the first letter of the chain named. The full ranking holds about 16,000 sequences; the median of “ka relative to ugcaugu” is about 0.0091, and the highest 2% start at about 0.032. The entries come from a sample that favours the highest values as a whole.

T1: RBFOX1 RRM (Homo sapiens, UniProt Q9NWB1 109-208)
T1 sequence: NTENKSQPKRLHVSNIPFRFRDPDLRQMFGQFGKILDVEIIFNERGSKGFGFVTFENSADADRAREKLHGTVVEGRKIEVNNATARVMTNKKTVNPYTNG

B1: CUGCAGA (DNA:RNA)
RNA: GGGAGACCGGAAUUCAGAUUGUCCCUGCAGAUUAAAUCCCGUCGUAGCCACCA
DNA 1: CAATCTGAATTCCGGTCTCCC
DNA 2: TGGTGGCTACGACGGGATT
B2: AUUUAGA (DNA:RNA)
RNA: B1 RNA with C25A, G27U, C28U
DNA 1: CAATCTGAATTCCGGTCTCCC
DNA 2: TGGTGGCTACGACGGGATT
B3: GAACGUU (DNA:RNA)
RNA: B1 RNA with C25G, U26A, G27A, A29G, G30U, A31U
DNA 1: CAATCTGAATTCCGGTCTCCC
DNA 2: TGGTGGCTACGACGGGATT
B4: CGGCGCA (DNA:RNA)
RNA: B1 RNA with U26G, A29G, G30C
DNA 1: CAATCTGAATTCCGGTCTCCC
DNA 2: TGGTGGCTACGACGGGATT
B5: CCGCUCA (DNA:RNA)
RNA: B1 RNA with U26C, A29U, G30C
DNA 1: CAATCTGAATTCCGGTCTCCC
DNA 2: TGGTGGCTACGACGGGATT
B6: UUAGAAU (DNA:RNA)
RNA: B1 RNA with C25U, G27A, C28G, G30A, A31U
DNA 1: CAATCTGAATTCCGGTCTCCC
DNA 2: TGGTGGCTACGACGGGATT
B7: GUAUACC (DNA:RNA)
RNA: B1 RNA with C25G, G27A, C28U, G30C, A31C
DNA 1: CAATCTGAATTCCGGTCTCCC
DNA 2: TGGTGGCTACGACGGGATT
B8: UGGGCUC (DNA:RNA)
RNA: B1 RNA with C25U, U26G, C28G, A29C, G30U, A31C
DNA 1: CAATCTGAATTCCGGTCTCCC
DNA 2: TGGTGGCTACGACGGGATT
B9: CUGGCUG (DNA:RNA)
RNA: B1 RNA with C28G, A29C, G30U, A31G
DNA 1: CAATCTGAATTCCGGTCTCCC
DNA 2: TGGTGGCTACGACGGGATT
B10: UGGCUGU (DNA:RNA)
RNA: B1 RNA with C25U, U26G, A29U, A31U
DNA 1: CAATCTGAATTCCGGTCTCCC
DNA 2: TGGTGGCTACGACGGGATT
B11: CUGGCUC (DNA:RNA)
RNA: B1 RNA with C28G, A29C, G30U, A31C
DNA 1: CAATCTGAATTCCGGTCTCCC
DNA 2: TGGTGGCTACGACGGGATT
B12: GUGCUGU (DNA:RNA)
RNA: B1 RNA with C25G, A29U, A31U
DNA 1: CAATCTGAATTCCGGTCTCCC
DNA 2: TGGTGGCTACGACGGGATT
B13: GUGGCUG (DNA:RNA)
RNA: B1 RNA with C25G, C28G, A29C, G30U, A31G
DNA 1: CAATCTGAATTCCGGTCTCCC
DNA 2: TGGTGGCTACGACGGGATT
B14: UUGGCUC (DNA:RNA)
RNA: B1 RNA with C25U, C28G, A29C, G30U, A31C
DNA 1: CAATCTGAATTCCGGTCTCCC
DNA 2: TGGTGGCTACGACGGGATT
B15: UUGGCUG (DNA:RNA)
RNA: B1 RNA with C25U, C28G, A29C, G30U, A31G
DNA 1: CAATCTGAATTCCGGTCTCCC
DNA 2: TGGTGGCTACGACGGGATT
B16: CUGUGGC (DNA:RNA)
RNA: B1 RNA with C28U, A29G, A31C
DNA 1: CAATCTGAATTCCGGTCTCCC
DNA 2: TGGTGGCTACGACGGGATT
B17: CCCUGGC (DNA:RNA)
RNA: B1 RNA with U26C, G27C, C28U, A29G, A31C
DNA 1: CAATCTGAATTCCGGTCTCCC
DNA 2: TGGTGGCTACGACGGGATT
B18: CGGCUGU (DNA:RNA)
RNA: B1 RNA with U26G, A29U, A31U
DNA 1: CAATCTGAATTCCGGTCTCCC
DNA 2: TGGTGGCTACGACGGGATT
B19: UGGCUCU (DNA:RNA)
RNA: B1 RNA with C25U, U26G, A29U, G30C, A31U
DNA 1: CAATCTGAATTCCGGTCTCCC
DNA 2: TGGTGGCTACGACGGGATT
B20: CAUUUCG (DNA:RNA)
RNA: B1 RNA with U26A, G27U, C28U, A29U, G30C, A31G
DNA 1: CAATCTGAATTCCGGTCTCCC
DNA 2: TGGTGGCTACGACGGGATT
B21: UAUCCUA (DNA:RNA)
RNA: B1 RNA with C25U, U26A, G27U, A29C, G30U
DNA 1: CAATCTGAATTCCGGTCTCCC
DNA 2: TGGTGGCTACGACGGGATT
B22: GAGGAUC (DNA:RNA)
RNA: B1 RNA with C25G, U26A, C28G, G30U, A31C
DNA 1: CAATCTGAATTCCGGTCTCCC
DNA 2: TGGTGGCTACGACGGGATT
B23: GUAUACA (DNA:RNA)
RNA: B1 RNA with C25G, G27A, C28U, G30C
DNA 1: CAATCTGAATTCCGGTCTCCC
DNA 2: TGGTGGCTACGACGGGATT
B24: GUUGCGA (DNA:RNA)
RNA: B1 RNA with C25G, G27U, C28G, A29C
DNA 1: CAATCTGAATTCCGGTCTCCC
DNA 2: TGGTGGCTACGACGGGATT
B25: AUCUGUA (DNA:RNA)
RNA: B1 RNA with C25A, G27C, C28U, A29G, G30U
DNA 1: CAATCTGAATTCCGGTCTCCC
DNA 2: TGGTGGCTACGACGGGATT
B26: ACGGGUC (DNA:RNA)
RNA: B1 RNA with C25A, U26C, C28G, A29G, G30U, A31C
DNA 1: CAATCTGAATTCCGGTCTCCC
DNA 2: TGGTGGCTACGACGGGATT
B27: UGUGAUC (DNA:RNA)
RNA: B1 RNA with C25U, U26G, G27U, C28G, G30U, A31C
DNA 1: CAATCTGAATTCCGGTCTCCC
DNA 2: TGGTGGCTACGACGGGATT
B28: CCAGUCU (DNA:RNA)
RNA: B1 RNA with U26C, G27A, C28G, A29U, G30C, A31U
DNA 1: CAATCTGAATTCCGGTCTCCC
DNA 2: TGGTGGCTACGACGGGATT
B29: UCAGGUC (DNA:RNA)
RNA: GGGAGACCGGAAUUCAGAUUGUCCUCAGGUCUUAAAUCCCGUCGUAGCCACCA
DNA 1: CAATCTGAATTCCGGTCTCCC
DNA 2: TGGTGGCTACGACGGGATT
B30: GGAAAAU (DNA:RNA)
RNA: B1 RNA with C25G, U26G, G27A, C28A, G30A, A31U
DNA 1: CAATCTGAATTCCGGTCTCCC
DNA 2: TGGTGGCTACGACGGGATT
B31: CUAUCGG (DNA:RNA)
RNA: B1 RNA with G27A, C28U, A29C, A31G
DNA 1: CAATCTGAATTCCGGTCTCCC
DNA 2: TGGTGGCTACGACGGGATT

The binders below were run against T1, RBFOX1 RRM (assay: EMSA; HiTS-Eq, 1 nM pool, 10 min; buffer printed only for the single-RNA assays: 10 mM Tris pH 7.5, 150 mM NaCl, 3.4 mM EDTA, 0.001% NP-40, 30 C). Conditions: tags: His6 N-terminal (pET28a); label: 5' 32P.
Summary of the method: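 Relative association constants, normalised to the cognate motif, were derived by comparing read counts of each RNA species with those of the control reaction. The RNA sequenced was the free fraction, separated by 8% native PAGE after a 10 min equilibration in 50 µL of 1 nM 5′-radiolabelled RNA (7 randomized nucleotides) with increasing concentrations of purified wild-type or mutant RbFox RRM.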
B1 was tested, and the binding signal was 0.0168 KA relative to UGCAUGU.
For B2, the binding signal was 0.0108 KA relative to UGCAUGU.
For B3, the binding signal was 0.0166 KA relative to UGCAUGU.
With B4 the binding signal was 0.0121 KA relative to UGCAUGU.
In the case of B5, the binding signal is reported as 0.00712 KA relative to UGCAUGU.
For B6, the binding signal was 0.00773 KA relative to UGCAUGU.
B7 was tested, and the binding signal was 0.0043 KA relative to UGCAUGU.
For B8, the binding signal was 0.0362 KA relative to UGCAUGU.
In the case of B9, the binding signal is reported as 0.0348 KA relative to UGCAUGU.
With B10 the binding signal was 0.0395 KA relative to UGCAUGU.
B11 was tested, and the binding signal was 0.0211 KA relative to UGCAUGU.
In the case of B12, the binding signal is reported as 0.021 KA relative to UGCAUGU.
With B13 the binding signal was 0.0289 KA relative to UGCAUGU.
For B14, the binding signal was 0.0219 KA relative to UGCAUGU.
For B15, the binding signal was 0.0406 KA relative to UGCAUGU.
With B16 the binding signal was 0.0106 KA relative to UGCAUGU.
In the case of B17, the binding signal is reported as 0.011 KA relative to UGCAUGU.
B18 was tested, and the binding signal was 0.0179 KA relative to UGCAUGU.
In the case of B19, the binding signal is reported as 0.0197 KA relative to UGCAUGU.
For B20, the binding signal was 0.00769 KA relative to UGCAUGU.
B21 was tested, and the binding signal was 0.00279 KA relative to UGCAUGU.
With B22 the binding signal was 0.0149 KA relative to UGCAUGU.
In the case of B23, the binding signal is reported as 0.00201 KA relative to UGCAUGU.
In the case of B24, the binding signal is reported as 0.0206 KA relative to UGCAUGU.
For B25, the binding signal was 0.00557 KA relative to UGCAUGU.
For B26, the binding signal was 0.0159 KA relative to UGCAUGU.
B27 was tested, and the binding signal was 0.0227 KA relative to UGCAUGU.
For B28, the binding signal was 0.00457 KA relative to UGCAUGU.
In the case of B29, the binding signal is reported as 0.0155 KA relative to UGCAUGU.
In the case of B30, the binding signal is reported as 0.00757 KA relative to UGCAUGU.
In the case of B31, the binding signal is reported as 0.00622 KA relative to UGCAUGU.
